# Bioassay records as filed in PubChem BioAssay.
# Most compounds without a hit are left out; they make up all but 0.87% or so of the library.
# WRN helicase inh = qHTS for Inhibitors of WRN Helicase; AID 651768, 2012; hit rate 0.46% among 360,000; Potency, µM (highest dose often 114 µM), for inactives: top-dose activity change, negative = inhibition, hits mostly inhibitors; WRN helicase unwinding, fluorescent forked duplex, kinetic; Bifunctional 3'-5' exonuclease/ATP-dependent helicase WRN (Homo sapiens), Q14191; note: nearly all actives have a fitted effect of over 55% in size
#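 WRN at 20 nM final was preincubated with compound for 15 min at room temperature; reaction started with 100 nM forked duplex oligonucleotide carrying fluorophore and quencher plus 2 mM ATP (final). Unwinding followed kinetically by red fluorescence (ex 525/em 598 nm).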
# FEN1 inhibitor = qHTS Assay for the Inhibitors of Human Flap endonuclease 1 (FEN1) | AID 588795, 2011 | hit rate 0.35% among 390,000 | Potency, µM (doses to about 114 µM), inactives show at the highest dose activity change, negative = inhibition, usual class: inhibitors | Recombinant FEN1 flap cleavage, fluorescence, 15 min; note: nearly all actives have a fitted effect of over 65% in size
#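 Steps: FEN1 (10 nM) dispensed; compound added by pin tool; 15 min at room temperature; substrate added to 50 nM final; reads at 0 min and 15 min; data normalized and fitted (four-parameter Hill).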
# BLM helicase inh = qHTS Assay for Inhibitors of Bloom's syndrome helicase (BLM). recombinant BLM DNA unwinding, fluorescence dequenching. Potency, µM (doses to about 56.1 µM), without a hit: at the top dose activity change, negative = inhibition, actives largely listed as inhibitors. hit rate 0.2% among 350,000;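 note: plate controls were vehicle for no effect and no enzyme for full effect; nearly all actives have a fitted effect of over 35% in size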
# RECQ1 helicase = qHTS Assay for Inhibitors of RecQ-Like Dna Helicase 1 (RECQ1). RECQ1 DNA unwinding, red fluorescence kinetic read. hit rate 0.54% among 240,000. Potency, µM (doses to about 57.3 µM), inactives show top-dose activity, negative = inhibition, most hits filed as inhibitors;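 note: plate controls were vehicle for no effect and no enzyme for full effect; nearly all actives have a fitted effect of over 30% in size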
#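 50 nM RECQ1T1 preincubated 15 min with compound in Tris pH 8.0 buffer with MgCl2, DTT, Tween-20 and 2.5 ug/ml poly(dI-dC); started with 200 nM TAMRA/BHQ-2 forked duplex and 2 mM ATP. Unwinding read as fluorescence (525/598 nm), two reads 2 h apart.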
# APE1 inh = qHTS Assay for Inhibitors of the Human Apurinic/apyrimidinic Endonuclease 1 (APE1); recombinant APE1, TAMRA/BHQ-2 abasic DNA cleavage fluorescence; DNA repair nuclease/redox regulator APEX1 (Homo sapiens), P27695; Potency, µM (highest dose often 65.8 µM), without a hit: at the top dose activity change, negative = inhibition, actives largely listed as inhibitors; hit rate 0.35% among 350,000; AID 2517, 2012;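 note: plate controls were vehicle for no effect and reference inhibitor for full effect; nearly all actives have a fitted effect of over 55% in size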
#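 Quantitative HTS: incision of a TAMRA/BHQ-2 double-stranded substrate bearing a tetrahydrofuran abasic site by 0.75 nM APE1 raises fluorescence. Substrate 50 nM final, added after 15 min compound preincubation at room temperature; progress as third-minus-first kinetic read difference.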
# * hit, by the source's call; i = inactive; ? = inconclusive; . = not tested or not shown; ! = repeats disagree; [ ] = remark or other dose. Calls come from the whole dose curve; as a rule, active = well fitted curve in the direction sought with a large enough effect; inconclusive = small, poorly fitted or top-dose-only effect, or another doubt; inactive = no such curve, though single readings can be large; an effect the other way counts as inactive or inconclusive. Unless noted, % is set by controls: 0 for no effect and ±100 for the full control effect; potency is the fitted concentration of half-maximal effect.
SMILES,WRN helicase inh,FEN1 inhibitor,BLM helicase inh,RECQ1 helicase,APE1 inh
CCCC(=O)OCCNc1cc(SCc2ccco2)c2nonc2c1[N+](=O)[O-],35µM*,-26%,13µM*,3%,6%
O=C1C=CC(=O)N1c1ccc2ccccc2c1,50µM*,-2%,.,.,.
Cc1ccc2nc(/C(C#N)=C/c3ccc(O)c(O)c3)[nH]c2c1,45µM*,?,20µM*,.,6%
CCCCn1c(C)cc2c(c1=O)C1O[C@](c3ccsc3)(Cc3cc(OC)c(OC)cc31)O2,.,.,-11%[12.4 µM],.,3.9µM*
Cc1cccc(NC2=NCC(=O)N2Cc2cccs2)c1,50µM*,-2%,3%,16%,?
CCN1/C(=C/C=C/C=C/c2sc3ccccc3[n+]2CC)Sc2ccccc21,.,32µM*,?,?,?
O=C(O)CCCN1C(=O)/C(=C/c2cn(-c3ccccc3)nc2-c2cccs2)SC1=S,50µM*,-29%,?,?,?
Cc1nc2c(c(C)c1CCC(=O)Nc1ccc(F)cc1)c(=O)n(C)c(=O)n2C,.,-7%,-6%,.,.
Fc1ccc(/C=C/c2ccc3ccccc3n2)cc1,.,-7%,.,.,.
CN(C)c1ccc(C(=C2C=CC(=[N+](C)C)C=C2)c2ccc(N(C)C)cc2)cc1,.,40µM*,22µM*!,10µM*,?
CC[C@H](C)[C@H](NC(=O)[C@H](CCCNC(=N)N)NC(=O)[C@@H](NC(=O)[C@H](CCCNC(=N)N)NC(=O)[C@H](CCCCN)NC(=O)[C@H](CCCNC(=N)N)NC(=O)[C@@H](NC(=O)[C@H](CC(N)=O)NC(=O)[C@@H](N)CS)[C@@H](C)O)[C@@H](C)CC)C(=O)N[C@@H](CCC(N)=O)C(=O)N[C@@H](CCCNC(=N)N)C(=O)NCC(=O)N1CCC[C@H]1C(=O)NCC(=O)N[C@@H](CCCNC(=N)N)C(=O)N[C@@H](C)C(=O)N[C@@H](Cc1ccccc1)C(=O)N[C@H](C(=O)N[C@H](C(=O)N[C@H](C(=O)NCC(=O)N[C@@H](CCCCN)C(=O)O)[C@@H](C)CC)[C@@H](C)O)C(C)C,.,.,-18%,20%,13%
COC(=O)CCC(=O)OC1(C)C(=O)C=C2C=C(c3ccsc3)OC=C2C1=O (centres undefined),?,32µM*,2%,i,-3%
O=C1NC(=Nc2ccccc2)S/C1=C\C=C\c1ccco1,50µM*,?,13µM*,2%,3%
COc1cc2nc(Cl)nc(NC3CCN(Cc4ccccc4)CC3)c2cc1OC,.,-10%,.,.,.
O=c1c(C(c2ccc(Br)cc2)c2c(O)nc3n(c2=O)CCCS3)c(O)nc2n1CCCS2,-20%,-15%,-1%,-7%,0%
N#Cc1c(-c2cccc(Cl)c2)no[n+]1[O-],.,.,.,.,-7%
Cc1cc(-n2c(C)nc3ccccc3c2=O)ccc1NC(=O)c1ccc(C)c([N+](=O)[O-])c1,.,38%,0%,.,.
COC(=O)Nc1ccc(Cl)c(Cl)c1,.,.,-5%,-3%,-6%
Cc1cc(NS(=O)(=O)c2ccc(Nc3nc(-c4ccc(C)c(C)c4)cs3)cc2)no1,?,-15%,?,4%,1%
O=C(Nc1ccc2nc(-c3ccco3)c(-c3ccco3)nc2c1)N1CCCC1,.,11µM*,.,.,.
COC(=O)/C(C#N)=C/c1ccc(-c2ccc(S(N)(=O)=O)cc2)o1,-20%,-4%,1%,3.2µM*,-4%
CC(C)(c1cc(Br)c(O)c(Br)c1)c1cc(Br)c(O)c(Br)c1,?,?,.,22µM*!,-3%
CN(C)c1ccc2c(-c3ccccc3)c3ccc(=[N+](C)C)cc-3oc2c1,.,.,28µM*,28µM*,28µM*
O=C1c2c(O)cc(O)cc2O[C@H](c2ccc(O)c(O)c2)[C@@H]1O,.,.,-8%,18µM*,?
CCc1nnc(NC(=O)CSc2sc3c(O)cc(=O)[nH]c3c2C#N)s1,13µM*,4.5µM*,18µM*,.,11%[12.4 µM]
SMILES,WRN helicase inh,FEN1 inhibitor,BLM helicase inh,RECQ1 helicase,APE1 inh
COc1cccc(CNC(=O)c2cc3n(n2)CCCN(Cc2ccc(C)cc2)C3=O)c1OC,.,16%,-4%,.,.
CC(C)Oc1ccc(C(=O)N/N=C/c2ccc(-c3ccc(S(=O)(=O)Nc4ncccn4)cc3)o2)cc1,50µM*,79µM*,-4%,?,13%
COCc1cc(=O)[nH]c(Nc2nc(C)c3ccccc3n2)n1,-9%[57.1 µM],50µM*,-8%,-1%,5%
Cc1cc[n+](C2CCCCC2)c2ccccc12,.,3%,.,.,.
COc1ccc(CCNC(=O)CCCn2nc(C)c3sc4ccccc4c3c2=O)cc1OC,.,45µM*,1%,.,.
O=C(CCCOc1ccc(Cl)cc1Cl)Nc1ccncc1,-15%,-13%,-1%,-6%,28µM*
COc1cc2c(cc1OC)C1O[C@](c3ccsc3)(C2)Oc2c1c(=O)oc1ccc(F)cc21,.,.,-5%[12.4 µM],.,-21%[12.4 µM]
Cc1ccc(N=Cc2cccc(O)c2O)c(C)c1,.,4.5µM*,-21%,-13%,-11%
CCN(CC)c1ccc(/C=C(\C#N)C(=O)c2ccc(Br)cc2)cc1,28µM*,?,?,?,-6%
Cc1ccc(CNC(=O)c2sc3nc(-c4ccccc4)cn3c2C)cc1,.,89µM*,0%,.,.
Cc1cccc(CNC(=O)CCCN2C(=O)c3cccnc3Oc3ccccc32)c1,.,5%,0%,.,.
CC(=O)Nc1ccc(NC2=C/C(=N/S(=O)(=O)c3cccs3)c3ccccc3C2=O)cc1,-9%,-13%,22µM*,12%,7%
CCN(CC)c1ccc(C=Nc2ccc(C)cc2C)c(O)c1,-21%,-5%,-2%,i,-1%
Cc1ccc(C2=NN(CC(=O)NCCc3ccc(Cl)cc3)C(=O)CC2)cc1,.,-4%,-11%,.,.
CC1=C(C(=O)Nc2ccccc2)C(c2ccccc2C)n2nc(SCC(=O)c3ccc(C)cc3)nc2N1 (centres undefined),.,20%,-1%,.,.
C(=C/c1nccc2c1[nH]c1ccccc12)/c1ccc2c(c1)OCO2,-23%,45µM*,-8%,?,5%
O=C(c1cc2cc3ccc(Cl)cc3nc2o1)N1CCN(c2cccc(Cl)c2)CC1,.,-6%,-11%,.,.
Cc1ccc(F)cc1NC(=O)COC(=O)c1ccc(S(C)(=O)=O)c([N+](=O)[O-])c1,.,14%,.,.,.
Cc1cc(=O)[nH]c(N/N=C/c2ccccc2Cl)n1,-6%,-4%,-1%,.,9%
C[C@H]1O[C@@H](O[C@H]2CC[C@@]3(C)C(CC[C@]4(C)C3C=C[C@]35OC[C@@]6(CCC(C)(C)C[C@H]63)[C@@H](O)C[C@]54C)[C@]2(C)CO)[C@H](O)[C@@H](O[C@@H]2O[C@H](CO)[C@@H](O)[C@H](O)[C@H]2O)[C@H]1O (some centres undefined),-7%,-2%,.,.,21µM*
CC(=O)c1cccc(NC(=O)Cn2nc(C)n3cccc3c2=O)c1,.,13%,-2%,.,.
CCCCC(=O)N(Cc1ccc(-c2ccccc2-c2nn[nH]n2)cc1)[C@@H](C(=O)O)C(C)C,.,.,.,.,-4%
O=C(Nc1cccc2nsnc12)c1ccc(-c2cccc(Cl)c2)o1,-36%,-1%,-18%,-1%,0%
